Screen size: about 300,000 compounds; about 37,000 (12%) were called active. Shown is part of a subset that was picked to be rich in actives. Values without a mark were called inactive. Cut-off read from the data, not from the text of the source: active = max response mostly above about 13% (no sharp cut-off); inactive = mostly below about 14%.

A short description of the assay: Cycloheximide Counterscreen for Small Molecule Inhibitors of Shiga Toxin. Note: read at 38.3 µM for the half of the compounds with a filed dose; 0% is about no effect. The following applies: cell reporter, cycloheximide protein synthesis inhibition counterscreen; active compounds read high.
With `CN(C)CCCN(C(=O)c1ccc(S(=O)(=O)N2CCCc3ccccc32)cc1)c1nc2ccc(F)cc2s1`, the max response is 0.524%.

For `CC(C)c1nnc(NC(=O)COC(=O)/C=C/c2ccc([N+](=O)[O-])cc2)s1`, the max response is -2.23%.

Regarding `C/C(=N/OC(=O)c1cccc(C(F)(F)F)c1)c1cnccn1`, the max response was -2.87%.

With `Cc1ccc(CN2CCCOCCS2(=O)=O)cc1`, the max response is 0.911%.

For the compound `COC(=O)C(NC(C)=O)(Nc1nc2c(s1)CCCC2)C(F)(F)F` (configuration not stated), the max response was -2.42%.

Regarding `Cc1c(C=O)c2ccccn2c1C(=O)c1ccncc1`, the max response is -6.15%.

With `Cc1ccccc1Nc1nc(N)nc(CSc2ccccc2)n1`, the max response was 67% (active).

Turning to `CCN1CCN(CC(=O)Nc2sc3c(c2C#N)CCC3)CC1`, the max response is 1.34%.

Consider `COc1cccc(CNCc2ccc3c(c2)OCO3)c1`, for which the max response was 7.15%.

Turning to `CCOC(=O)c1csc(NC(=O)c2ccc(S(=O)(=O)N3CCCC3)cc2)n1`, the max response is -1.54%.

Turning to `CCCc1cc(-c2nc(-c3ccc(C)cc3)cs2)ccn1`, the max response is 39.7% (active).

For the compound `CC(=O)N1CC(=O)N(CC(=O)Nc2ccc(Br)cc2)C1=S`, the max response is -5.45%.

Regarding `O=C(C(=O)N1CCc2ccccc2C1)c1c[nH]c2ccccc12`, the max response was 10.7%.

As for `CCOC(=O)C1(CCc2ccccc2)CCN(Cc2ccco2)CC1`, the max response is 8.52%.

For the compound `COc1ccc(NC(=O)C2CCC(CNC(=O)[C@@H]3Cc4ccccc4CN3)CC2)cc1` (some centres not stated), the max response is 15.5%.

Consider `CN1CCN(c2ccccc2NC(=O)COc2ccc(C3CCCCC3)cc2)CC1`, for which the max response is -1.31%.

In the case of `COc1ccc(/C=N/N=C/c2c[nH]c(=O)c(C#N)c2Nc2ccccc2)cc1`, the max response was -2.7%.

`COc1ccc(CC(NC(C)=O)C(=O)NC2CCN(C(=O)c3ccc(Cl)cc3)CC2)cc1` (configuration not stated): the max response was -8.8%.

In the case of `CNC(=O)c1ccc(NC(=O)c2cccc(C(F)(F)F)c2)cc1`, the max response is 8.58%.

Regarding `O=C(c1ccc(CSc2ccccc2)cc1)N1CCCCCC1`, the max response was 66.2% (active).

In the case of `CN(CCc1ccccn1)C1CCCN(S(=O)(=O)c2ccccc2Cl)C1` (configuration not stated), the max response is -3.81%.

In the case of `COc1ccc(C(=O)Nc2nncs2)c(OC)c1`, the max response was 34.6% (active).

Turning to `CCCOc1ccc(NC(=O)CC2C(=O)N(C)C(=S)N2Cc2ccc3c(c2)OCO3)cc1` (configuration not stated), the max response is -2.42%.

As for `Cc1cccc(N=C2NN=C(c3c[nH]c4ccccc34)CS2)c1`, the max response is 25.2% (active).

With `CN(C)c1nc(Nc2ccc(Cl)c(Cl)c2)nc(N(C)C)n1`, the max response was 1.57%.

In the case of `CCOC(=O)c1nnn2c1nc(N1CCN(c3ccccc3)CC1)c1ccccc12`, the max response is -4.05%.

With `CC(C)(C)NC(=O)COc1ccc(CNc2ccc3[nH]c(=O)[nH]c3c2)cc1`, the max response is -1.49%.

As for `Cc1cc(=O)oc2cc(OC(C)C(=O)NCCc3ccc(S(N)(=O)=O)cc3)ccc12` (configuration not stated), the max response was -2.25%.

`Cc1cnc(C(=O)OCc2c(C)cc(C(C)(C)C)cc2C)cn1`: the max response was -3.25%.

Consider `COc1cc(OC)c(C(=O)OC(C)C(=O)Nc2cc(C(F)(F)F)ccc2Cl)cc1OC` (configuration not stated), for which the max response was 4.97%.

`Cc1csc(NC(=O)NC2(C(F)(F)F)Oc3ccccc3O2)n1`: the max response is 1.16%.

With `Cc1ccc(-n2c(C)cc(/C=N\NC(=O)CC(=O)NC(C)C)c2C)cc1`, the max response was -4.19%.

With `COc1cccc(C(=O)Nc2nc3ccc(S(C)(=O)=O)cc3s2)c1`, the max response is 33.2% (active).

On to `COc1ccc(C2=Nc3cc(C)ccc3OC2)cc1`, for which the max response is 33.1% (active).

Take `Cc1nc(N2CCN(c3ccccn3)CC2)c2c(C)c(C(=O)Nc3ccc(F)cc3)sc2n1`: the max response was 1.78%.

As to `Cc1nc(-c2ccccc2)cn2c1nc1ccccc12`, the max response was 12.4%.

On to `CN(Cc1ccccc1)C(=O)COc1ccccc1`, for which the max response is 41.1% (active).

As to `O=C(NC1CCN(Cc2ccccc2)CC1)c1c(F)cccc1F`, the max response is -3.43%.

For `Cc1ccc(C(=O)Nc2c(C#N)c(C)c(C)n2Cc2ccccc2)cc1`, the max response is -2.66%.

Regarding `NS(=O)(=O)c1ccc(CCNC(=O)c2ccc(Cl)cc2[N+](=O)[O-])cc1`, the max response is -2.71%.

`CC(C)C(=O)OCC(=O)Nc1ccc2c(c1)CCC2`: the max response is 2.17%.

Regarding `COC(=O)c1ccc(NC(=S)Nc2cccc(C)n2)cc1`, the max response was 10.2%.

Consider `Cc1cc(/C=C2/SC(=O)N(CC(=O)N3CCCC3)C2=O)c(C)n1C`, for which the max response was -2.09%.

For the compound `CC(=C1C(=O)c2ccccc2C1=O)N1CCN(c2ccccn2)CC1`, the max response was 4.62%.

For `COc1cc(SC)ccc1C(=O)NCCOc1ccccc1Cl`, the max response is 57.7% (active).

Turning to `Cc1cc(Oc2ccc(Cl)cc2)nc(SCC(=O)c2ccccc2)n1`, the max response is 0.695%.

In the case of `O=C(Nc1ccc(Cl)cc1)C1c2cccc[n+]2CC(=O)N1Cc1ccc2c(c1)OCO2` (configuration not stated), the max response is 17.1%.

In the case of `C(=N\n1cnnc1)/c1cccnc1`, the max response is 0.339%.

As for `CC1(C)NC(=O)N(CC(=O)Nc2cc(C(F)(F)F)cc(C(F)(F)F)c2)C1=O`, the max response is -1.59%.

For `Cc1[nH]c2ccccc2c1C(=O)COC(=O)c1c(-c2ccccc2)noc1C`, the max response was -1.13%.

Take `CCn1c(Cc2ccc(OC)cc2)nnc1SCC(=O)Nc1ccc(N2CCOCC2)cc1`: the max response is -3.63%.

In the case of `COc1ccc(C(=O)c2c(C)c(CCC#N)n3ccccc23)c(OC)c1`, the max response was -1.97%.

For `CCc1nnc(NC(=O)/C=C/c2ccc(C)o2)s1`, the max response was 21.2% (active).

In the case of `COc1ccc(C)cc1NC(=O)c1ccc(-c2ccc(C(C)=O)cc2)o1`, the max response was 16%.

Regarding `Cc1ccc(CN(CC(=O)NC2CCCCC2)C(=O)c2csnn2)cc1`, the max response was -2.39%.

Take `COc1cccc(OCc2cc(C(=O)N3CCN(C(=O)c4ccco4)CC3)no2)c1`: the max response was 44.9% (active).

Consider `COc1ccc(/C=C(\NC(=O)c2ccc(OCC(C)C)cc2)C(=O)OCc2ccco2)cc1`, for which the max response was -1.98%.

For the compound `O=C(N/N=C/c1ccc(O)c2ccccc12)c1cccnc1`, the max response is 15.4%.

Consider `CC(Oc1ccccc1)C(=O)Nc1c2c(nn1-c1ccccc1)CS(=O)C2` (configuration not stated), for which the max response was -2.14%.

`COc1cccc(NS(=O)(=O)c2ccc(-c3coc(C)n3)cc2)c1`: the max response is 15.9%.

For the compound `O=C(O)c1ccc2c(=O)n3c(nc2c1)/C(=C/c1ccc(Cl)c([N+](=O)[O-])c1)CC3`, the max response is -1.06%.

For `COc1cc(CNCc2ccc(OC)c3ccccc23)cc(OC)c1OC`, the max response was -1.1%.

Regarding `CCCC(=O)Nc1ccc2c(c1)nc1n2CCSC1`, the max response was 24.1% (active).

For `COc1ccc(C2=NN(C(=O)c3cccnc3)C(c3ccccc3)C2)cc1` (configuration not stated), the max response was -5.54%.

In the case of `NC(=O)C(Cc1ccccc1)NC(=O)C12CC3CC(CC(C3)C1)C2` (configuration not stated), the max response is 0.275%.

For `CCOC(=O)[C@@H]1[C@H]2COc3cc(OC)ccc3[C@@H]2N2C(=O)N(c3cccc(C)c3)C(=O)[C@@]12C`, the max response was -1.45%.

Take `CS(=O)(=O)c1ccc2nnn(OCC(=O)Nc3cccc(C#N)c3)c2c1`: the max response is -3.01%.

`O=S1(=O)C=C(SCCN2CCCC2)c2ccccc21`: the max response was 4.83%.

Regarding `CN1/C(=C\C(=O)c2cccnc2Cl)C(C)(C)c2ccccc21`, the max response is 17.7% (active).

`O=S(=O)(NC1CC2CCC1C2)c1ccc(Cl)cc1` (configuration not stated): the max response is -1.85%.

With `CC(=O)c1sc(NC(=O)c2cccc3ccccc23)nc1C`, the max response was 35.9% (active).

`O=C(NCC1CCCO1)c1ccccc1-c1nc(-c2ccccc2Cl)no1` (configuration not stated): the max response is 27.4% (active).

Turning to `Cc1ccc(NC(=O)Nc2cc(-c3ccccc3)nn2C)cc1Cl`, the max response is 1.12%.

Consider `O=C(OCc1ccc([N+](=O)[O-])cc1)C1CC(=O)N(Cc2ccccc2Cl)C1` (configuration not stated), for which the max response was 5.26%.

For the compound `CCc1ccc(NC(=O)C(=O)NNC(=O)c2cccs2)cc1`, the max response was 27.8% (active).

With `OCCNCc1cccc(OCc2ccccc2Cl)c1`, the max response was -3.04%.

As for `COc1ccc(OC)c(NC(=O)C2CCCN2S(=O)(=O)c2cccc3nsnc23)c1` (configuration not stated), the max response was 12.5%.

Regarding `CC(C)Oc1ccc(/C=C(\NC(=O)/C=C/c2ccco2)C(=O)NCCc2nc3ccccc3[nH]2)cc1`, the max response was 5.81%.

For `CCc1nn(CCCN2CCN(c3cccc(Cl)c3)CC2)c(=O)n1CCOc1ccccc1`, the max response is -3.76% [middle of 4 runs].

Consider `CCCCN(CC)C(=S)Nc1ccc2nc3n(c(=O)c2c1)CCCCC3`, for which the max response is -3.24%.

Take `Fc1ccc(COc2ccc(-c3nnco3)cc2)cc1`: the max response is 52.6% (active).

As for `COc1ccc(C(CC(=O)c2ccccc2)S(=O)(=O)c2ccccc2)cc1` (configuration not stated), the max response was 30% (active).

With `CCOc1ccc(-n2c(SCC(=O)OC)nc3sc4c(c3c2=O)CCN(C)C4)cc1`, the max response was -9.49%.

For `C/C(=N\Nc1ncc(Cl)cc1Cl)c1cccs1`, the max response was 45.9% (active).

`O=C(CSCc1c(F)cccc1Cl)NCC1CCCO1` (configuration not stated): the max response was 13.1%.

`O=C(O)c1ccc(COCC(F)(F)F)cc1`: the max response is -3.85%.

Take `O=C(COc1cccc(-n2cnnn2)c1)NCCC1=CCCCC1`: the max response was 0.68%.

For the compound `Cn1c(=O)c(Sc2ccc(Cl)cc2)c(O)c2ccccc21`, the max response is -5.19%.

In the case of `Cc1cccc(-[n+]2c(-c3cccc(Br)c3)[nH]c3nc4ccccc4nc32)c1`, the max response is 0.81%.

On to `Cc1ccc(/C([O-])=C(/C(=S)NCc2ccco2)[n+]2ccccc2)cc1[N+](=O)[O-]`, for which the max response is -1.29%.

As to `CCOc1c2ccc(C(=O)NCc3ccc(OC(F)(F)F)cc3)cc2nn1C`, the max response was -3.46%.

For the compound `CCOC(=O)CSc1nnc(-c2ccco2)n1C`, the max response is -2.04%.

For the compound `Cc1cc(C=O)c(C)n1-c1ccc(NC2CCCCC2)c([N+](=O)[O-])c1`, the max response is 6.55%.

For the compound `CN(C(=O)CCNC(=O)Cn1ccc2ccccc2c1=O)c1ccc(Br)cc1`, the max response is -6.96%.

Regarding `CCCc1nnc(NC(=O)CCC(=O)N2CCN(S(=O)(=O)c3ccc(OC)cc3)CC2)s1`, the max response is -3.02%.

In the case of `Cc1ccc(NC(=O)CSc2nnc(CNC(=O)c3ccccc3F)o2)cc1Cl`, the max response was 7.13%.

Consider `COc1ccc(NS(=O)(=O)c2cccc3nsnc23)cc1Cl`, for which the max response was -2.31%.
